This note sets out measurements from PubChem BioAssay AID1851 (National Center for Advancing Translational Sciences (NCATS), 2009).

The campaign covered roughly 16,000 compounds. About 4,000 (25%) were called active. Not shown: some 26% with an inconclusive outcome. These entries were drawn from the full list. Values without a mark were called inactive. Calls follow the shape of the dose curve; as a rule, active = well fitted curve in the direction sought with a large enough effect; inconclusive = small, poorly fitted or top-dose-only effect, or effect the other way; inactive = no such curve, though single readings can be large or run the other way.
% is scaled to controls: 0 for no effect and ±100 for the full control effect.

Cytochrome P450 2C9 (Homo sapiens), sequence (P11712 whole entry, looked up): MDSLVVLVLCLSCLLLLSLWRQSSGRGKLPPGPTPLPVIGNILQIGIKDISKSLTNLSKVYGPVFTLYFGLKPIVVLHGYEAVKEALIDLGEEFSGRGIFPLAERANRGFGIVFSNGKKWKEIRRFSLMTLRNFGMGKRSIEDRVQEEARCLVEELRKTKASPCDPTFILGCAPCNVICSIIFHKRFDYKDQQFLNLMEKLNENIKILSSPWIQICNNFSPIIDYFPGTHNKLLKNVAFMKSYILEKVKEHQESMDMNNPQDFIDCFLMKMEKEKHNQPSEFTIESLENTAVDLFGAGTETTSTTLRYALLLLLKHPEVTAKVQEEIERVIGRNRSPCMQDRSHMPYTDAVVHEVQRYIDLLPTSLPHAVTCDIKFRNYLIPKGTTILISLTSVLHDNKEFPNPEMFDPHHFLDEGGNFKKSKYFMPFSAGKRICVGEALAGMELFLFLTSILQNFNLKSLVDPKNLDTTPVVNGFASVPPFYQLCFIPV

The experiment concerns the target Cytochrome P450 2C9 (Homo sapiens) (UniProt P11712). In words: Cytochrome panel assay with activity outcomes. The conditions noted are these: recombinant CYP, pro-luciferin dealkylation, luminescence, p450-cyp2c9; series mostly up to 57.1 µM.
For `NC(N)=NC(N)=Nc1c(F)c(F)c(F)c(F)c1F`, the activity, negative = inhibition is 0.138% [at 11.4 µM].
With `O=c1c(-c2ccc(O)cc2)coc2cc(O)cc(O)c12`, the AC50 entry is “inactive”.
The same measure, in the same setting: for `COCCn1c(=S)[nH]c2cc(C(=O)NC(C)C)ccc2c1=O` the value was “inactive”.
Same read-out and setting: then `N[C@H](C(=O)O)[C@H](OCc1ccccc1)C(=O)O`, with 10 µM (active); and `CCCCOc1ccc(C(=O)NCc2ccco2)cc1`, with 10 µM (active).
In the case of `CCOC(=O)N/N=C\c1ccc([N+](=O)[O-])o1`, the AC50 result is “inactive”.
The same measure, in the same setting: then `COc1ccc2[nH]cc(CCNc3ncnc4ccc(-c5ccc6c(c5)OCO6)cc34)c2c1`, with 0.126 µM (active); and `COc1ccc2c(Cl)c(-c3nnco3)sc2c1`, with “inactive”.
As to `O=C(O)c1c(-c2c3ccc(=O)cc-3oc3cc(O)ccc23)cc2ccccc2c1-c1ccccc1`, the activity, negative = inhibition is 13% [at 11.4 µM].
Regarding `O=[N+]([O-])c1nccn1C[C@H](O)CN1CCCCC1`, the activity, negative = inhibition is 0.319% [at 11.4 µM].
Regarding `N=C(N)SCCc1cnc[nH]1`, the AC50 result was “inactive”.
As to `CN(C)c1ccnc(-c2ccccc2C(F)(F)F)n1`, the activity, negative = inhibition was 10.1% [at 2.29 µM].
As for `Cc1ccc(C(=O)NC(=S)Nc2ccc(S(=O)(=O)N3CCN(C)CC3)cc2)cc1`, the AC50 is 14.1 µM (active).
The same measure, in the same setting: for `CSC(=N)N` the value was “inactive”.
Consider `NC(=O)c1ccc(-c2nc(-c3ccc4c(c3)OCO4)c(-c3ccccn3)[nH]2)cc1`, for which the AC50 result is “inactive”.
Take `CCCOc1ccc(Cn2c(C)nc([N+](=O)[O-])c2SCC(O)COC)cc1[N+](=O)[O-]` (stereo unspecified): the AC50 was 11.2 µM (active).
Take `Cc1ccc(NC(=S)N2CCN(C3CCCCC3)CC2)cc1`: the AC50 entry is “inactive”.
With `Cc1cccc(CNc2cc(-c3ccccc3CN(C)C)ncn2)c1`, the activity, negative = inhibition was -2.61% [at 2.29 µM].
As for `O=C(Cn1cnc2ccccc2c1=O)NCCC(=O)Nc1ccc2c(c1)OCCO2`, the AC50 is 6.31 µM (active).
Take `NS(=O)(=O)c1ccc(NCc2ccccc2OCc2ccccc2F)cc1`: the AC50 was 3.98 µM (active).
With `Cc1cc(C)c(Cn2cnc(-c3ccc([N+](=O)[O-])cc3)c2)c(C)c1`, the AC50 was 12.6 µM (active).
As to `C/C(Cn1nc([N+](=O)[O-])cc1C)=N\NC(=O)c1ccc(O)cc1O`, the AC50 entry was “inactive”.
As to `CCCC[C@H](CC)CN1CN(C[C@@H](CC)CCCC)CC(C)(N)C1`, the activity, negative = inhibition is -3.68% [at 25.6 µM].
Take `O=C(O)c1cc(-c2ccc3cc4c(cc3c2)OCO4)nc2ccccc12`: the activity, negative = inhibition was -17.1% [at 11.4 µM].
Take `COc1ccc(CNc2ncnc3ccc(-c4cccc(NS(C)(=O)=O)c4)cc23)c(OC)c1`: the half-maximal activity concentration (AC50) is 0.501 µM (active).
Regarding `CC[C@@]12CCCN3CCc4c(n(c5ccccc45)[C@](O)(C(=O)OC)C1)[C@H]32`, the AC50 result was “inactive”.
In the case of `CC(=O)N1CCC2(CC1)CCN(c1cccc(-c3ccccc3)c1)CC2`, the AC50 result is “inactive”.
The same measure, in the same setting: for `COCCn1c(=O)cnc2cnc(Oc3ccc(OC)cc3)nc21` the value was “inactive”.

One may read the AC50 as the concentration giving half of the maximal activity seen.
